TPT1 inh = C. albicans TPT1 enzyme inhibition | actives 0.81% (n = 300,000) | AID 1962 | inhibition, % at 5 µM | recombinant caTPT1, FP RNA substrate dephosphorylation;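 active = inhibition above the mean of all tested compounds plus 3 SD, set per screening campaign, cut at about 24% in these data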;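 also: plate controls were DMSO alone for no effect and ferristatin control at 100 nM for full effect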
dFosB activator = mouse delta FosB homodimer activation. actives 0.99% (n = 340,000). purified delta FosB, TAMRA-CDK5 oligo fluorescence polarization; percent of positive-control signal above neutral wells. activation, % at 25 µM. P13346;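 active = mean activation above about 17%, with every replicate also reaching it, limit read from the data, passing the limit was not always enough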
EBNA-1 inhibitor = blocks EBNA-1 binding to DNA. EBNA-1 DNA binding, fluorescence polarization. inhibition, % at 14.8 µM. actives 0.34% (n = 300,000); in the data active = inhibition above about 28%
ZTA DNA inh = blocks Epstein-Barr virus ZTA, an EBNA-1 counter-screen; P03206; ZTA-DNA binding, fluorescence polarization; inhibition, % at 11 µM; actives 0.15% (n = 320,000); AID 2234; in the data active = inhibition above about 33%
Target sequence (P03206 whole entry, looked up): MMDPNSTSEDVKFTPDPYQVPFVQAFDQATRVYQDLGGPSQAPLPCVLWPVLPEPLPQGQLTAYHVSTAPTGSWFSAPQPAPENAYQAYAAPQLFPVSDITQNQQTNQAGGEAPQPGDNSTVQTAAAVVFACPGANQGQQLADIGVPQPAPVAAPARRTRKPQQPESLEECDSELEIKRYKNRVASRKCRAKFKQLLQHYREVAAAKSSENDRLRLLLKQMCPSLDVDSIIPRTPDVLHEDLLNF
Rpn11 block = blocks the human proteasome subunit Rpn11; O00487; human 26S proteasome, Ub4-pepOG fluorescence polarization; 20S core pre-blocked with epoxomicin; AID 588493; actives 0.59% (n = 360,000); inhibition, % at 20 µM;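 active = inhibition at 20 µM, scaled to each plate's controls, above about 33%, limit read from the data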
GRIN3A LBD mod = NR3A (human) ligand-binding domain modulation. NR3A LBD differential scanning fluorimetry, Tm shift; 0% = protein alone, 100% = glycine-bound protein. Tm shift relative to glycine control, % at 25 µM. actives 2.5% (n = 340,000);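 active = melting temperature shift of at least 10% of the positive control shift, at one fixed dose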
TPT1 inh confirm = TPT1 (C. albicans) inhibition, confirmation. inhibition, % at 5 µM. shares compounds with TPT1 inh. recombinant caTPT1, fluorescence polarization, RNase T1 coupled. actives 74% (n = 2,400);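 active = inhibition above the primary screen limit, the mean inhibition of all tested compounds plus 3 SD, cut at about 25% in these data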
RNase T1 inh = counter-screen for TPT1 inhibitors: inhibitors of Aspergillus oryzae RNase T1; shares compounds with TPT1 inh; RNase T1 cleavage, fluorescence polarization, 1536-well; inhibition, % at 5 µM; actives 83% (n = 2,400);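 active = inhibition above the solvent-only control well mean plus 3 SD, limit set per screening run, cut at about 23% in these data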;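 also: plate controls were DMSO wells with enzyme for no effect and wells without RNase T1 for full effect; inhibitors block cleavage so intact labeled substrate keeps polarization high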
Target sequence (P00651 whole entry, looked up): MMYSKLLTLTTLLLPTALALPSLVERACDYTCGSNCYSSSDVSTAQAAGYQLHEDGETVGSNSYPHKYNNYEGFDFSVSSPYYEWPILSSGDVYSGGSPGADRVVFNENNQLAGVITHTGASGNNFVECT
Numbers without * were called inactive; nt = no result given. Sampled rows, rich in hits. Any-hit rate of the full collection: about 4.5%.

SMILES	TPT1 inh	dFosB activator	EBNA-1 inhibitor	ZTA DNA inh	Rpn11 block	GRIN3A LBD mod	TPT1 inh confirm	RNase T1 inh
CCn1c(=O)n(CC)c2cc([N+](=O)[O-])c(N3CCNCC3)cc21	-4	-8	-4	-6	-4	1	nt	nt
CC(Oc1ccc(-c2ccccc2)cc1)C(=O)O (stereo unspecified)	5	0	-13	-20	3	2	nt	nt
O=c1cccc2n1CC1CC2CN(c2ncnc3c2cnn3-c2ccccc2)C1 (stereo unspecified)	0	-5	3	-20	0	2	nt	nt
CCNc1cc(N2CCNCC2)ccc1[N+](=O)[O-]	4	nt	3	-7	nt	nt	nt	nt
COc1cc(/C=C/c2nc3ccccc3c(=O)n2-c2ccccc2O)ccc1O	26*	-13	2	2	nt	-23	45*	49*
CCc1ccccc1N1C(=O)/C(=C/c2ccc(N3CCN(C)CC3)o2)C(=O)NC1=S	106*	-7	3	-2	nt	-2	142*	138*
CCNc1nc(NC(C)(C)C)nc(SC)n1	-1	-6	-3	-1	1	-2	nt	nt
O=c1[nH]c(=O)n(CCC2=CCCCC2)c(O)c1C=NCCN1CCNCC1	27*	-9	4	-4	nt	-1	44*	55*
C=CCN1C(=O)NC(=O)/C(=C/c2ccoc2)C1=O	106*	-3	6	14	-23	1	10	17
COc1ccc(OC)c(CNCCc2ccc(OC)c(OC)c2)c1	3	4	-12	9	-9	-5	nt	nt
Cn1cccc1/C=C1\C(=O)NC(=O)N(Cc2ccccc2)C1=O	25*	-10	5	13	10	1	22	34*
O=C1NC(=O)N(c2ccc(Br)cc2)C(=O)/C1=C/c1ccsc1	30*	0	-8	3	16	-2	14	20
Cc1ccc(NP(=O)(Oc2ccccc2)Oc2ccccc2)cc1	nt	-7	nt	nt	1	-2	nt	nt
C=CCn1c(O)c(C=NCCN2CCNCC2)c(=O)[nH]c1=O	5	-2	2	8	0	-4	nt	nt
O=c1c2ccccc2nc(/C=C/c2ccc([N+](=O)[O-])o2)n1-c1ccc(O)cc1	nt	-8	nt	nt	nt	0	nt	nt
O=P1(NCc2ccco2)COc2ccccc2OC1	2	4	14	31	-4	1	nt	nt
CC(C)n1c(=O)c(C=Nc2cccc([N+](=O)[O-])c2)c(O)n(CCc2ccccc2)c1=O	43*	-1	-8	5	16	-6	14	19
Cc1noc(C)c1C(=O)N1CCC2(CC1)OCCO2	-2	0	-16	-3	0	1	nt	nt
N#CC(C#N)=Cc1ccc(N2CCCC2)cc1	63*	5	-14	8	24	2	69*	84*
O=C(CCC(=O)N1CC2C[C@@H](C1)Cn1c2cccc1=O)NCCc1ccccc1	-6	-2	-5	-3	-4	2	nt	nt
Cn1cccc1/C=C1/C(=O)NC(=O)N(Cc2ccccc2)C1=O	14	-1	-9	-12	9	-3	nt	nt
N#CC(C#N)=Cc1ccc(-c2ccccc2)o1	37*	nt	0	18	nt	nt	36*	64*
NCCc1ccc(OCc2ccccc2)c(OCc2ccccc2)c1	nt	-14	nt	8	-2	1	nt	nt
COC(=O)C1=C(c2ccccc2)C[C@@H]2CC[C@H]1N2C(=O)NCc1ccc(F)cc1	0	-9	4	0	-2	0	nt	nt
O=C1NC(=O)N(c2ccc(F)cc2)C(=O)/C1=C/c1ccsc1	16	2	-1	-10	4	-2	nt	nt
SMILES	TPT1 inh	dFosB activator	EBNA-1 inhibitor	ZTA DNA inh	Rpn11 block	GRIN3A LBD mod	TPT1 inh confirm	RNase T1 inh
O=C(CF)N(O)c1ccc(C=Cc2ccccc2)cc1	nt	11	nt	nt	1	3	nt	nt
CCOc1ccc(N2C(=O)/C(=C/c3ccco3)C(=O)NC2=S)cc1	47*	-17	12	20	nt	0	16	20
CCCCNC(=O)Nc1ccc(C(O)(C(=O)OCC)C(F)(F)F)cc1 (stereo unspecified)	3	-2	3	-9	0	1	nt	nt
O=C1NC(=O)N(Cc2ccccc2)C(=O)/C1=C\N1CCCc2ccccc21	29*	-2	-1	-15	21	-1	15	21
O=c1c(C=Nc2cccnc2Cl)c(O)n(CCCCl)c(=O)n1C1CCCCC1	63*	-3	-1	-3	nt	-5	86*	99*
O=c1[nH]c(=S)n(-c2ccccc2F)c(O)c1C=Nc1ccc(N2CCOCC2)cc1	33*	1	13	45*	10	2	47*	60*
CN(Cc1ccccc1)Cc1ccccc1OC(=O)N(C)C	0	0	3	6	-4	-1	nt	nt
C1CCC2CCCCC2C1 (stereo unspecified)	nt	4	nt	-14	-7	0	nt	nt
O=c1[nH]c(=O)n(Cc2ccco2)c(O)c1C=NCCN1CCOCC1	25*	3	9	12	15	-1	30*	42*
C1=C(c2c[nH]c3ccccc23)CCNC1	80*	nt	-19	-6	nt	nt	50*	58*
CCOC(=O)C1SC2(C(F)(F)F)CC1(O)c1c(C)cc(C)nc1O2 (stereo unspecified)	-4	1	-7	6	2	-3	nt	nt
O=C1NC(=O)N(Cc2ccc(F)cc2)C(=O)/C1=C\C=C\c1ccco1	90*	-12	0	6	nt	2	48*	63*
CCn1c(O)c(/C=N/NC(=O)c2ccccc2)c(=O)n(CC)c1=S	94*	nt	-4	6	25	-7	26*	34*
Cc1cc(C)c(-n2c(O)c(/C=N/NC(=O)c3ccncc3)c(=O)[nH]c2=O)c(C)c1	24*	-4	2	-15	27	1	29*	40*
Cc1cc(C)cc(-n2c(O)c(C=Nc3ccc(N4CCOCC4)cc3)c(=O)[nH]c2=S)c1	35*	-8	-8	12	30	-6	57*	73*
CN1C(=O)C(=Cc2ccc(N3CCOCC3)o2)C(=O)N(C)C1=O	136*	-2	2	-2	nt	-1	148*	145*

Bioassay records from PubChem.
